# Source: PubChem BioAssay (Tox21)
# Values joined by “and” are separate entries in the source; they are usually repeats but may differ in a detail not shown here. Identical values can stand only once. Records with an inconclusive call do not appear. A call without a number means that no potency is given here. Some structures have more than one record in an assay (separate samples or runs), and their calls can disagree. Active and inactive are the calls of the source. Unless noted, the call rests on the fitted dose curve.
# Experiments:
# [1] = Nuclear factor erythroid 2-related factor 2/antioxidant responsive element (Nrf2/ARE) small molecule agonists: qHTS cell viability counter screen in human keratinocytes (AID 1919968; active means well fitted curve in the direction sought with a large enough effect in the repeat runs; an effect the other way counts as inactive or inconclusive; further: nearly all actives have a fitted effect of over 55% in size)
# Method in brief: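 Viability counter-screen: KeratinoSens reporter cells, DMSO-delivered compounds, 23 h at 37 C, CellTiter-Fluor fluorescence.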
# [2] = Nuclear factor erythroid 2-related factor 2/antioxidant responsive element (Nrf2/ARE) small molecule agonists: luciferase reporter gene qHTS assay in human keratinocytes (AID 1919969); further: nearly all actives have a fitted effect of over 35% in size; further: potency means the concentration at half of the fitted maximal effect
# [3] = biological target: Gonadotropin-releasing hormone receptor (Homo sapiens) (UniProt P30968); assay: Human gonadotropin-releasing hormone receptor (GnRHR) small molecule agonists, calcium flux assay in GnRHR-HEK293 cells (AID 1920063); further: nearly all actives have a fitted effect of over 35% in size
# Chain of Gonadotropin-releasing hormone receptor (Homo sapiens) (P30968 whole entry, looked up): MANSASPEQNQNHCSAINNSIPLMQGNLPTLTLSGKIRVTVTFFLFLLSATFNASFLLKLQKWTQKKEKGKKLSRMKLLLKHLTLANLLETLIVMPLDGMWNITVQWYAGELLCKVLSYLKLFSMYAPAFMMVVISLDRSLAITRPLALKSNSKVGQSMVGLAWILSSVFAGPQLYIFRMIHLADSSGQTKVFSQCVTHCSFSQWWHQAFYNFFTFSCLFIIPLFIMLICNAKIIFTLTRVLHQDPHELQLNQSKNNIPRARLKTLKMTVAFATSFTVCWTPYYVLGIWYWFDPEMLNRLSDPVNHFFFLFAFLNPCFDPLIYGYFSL
# Method in brief: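 Tox21-format agonist screen using human GnRHR-expressing HEK293 cells and a fluorescent calcium dye; kinetic 3-min fluorescence reading after compound addition, 15-point concentration series run in triplicate.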
# [4] = biological target: KiSS-1 receptor (Homo sapiens) (UniProt Q969F8); assay: Human kisspeptin (KISS1R) small molecule agonists, calcium flux assay in KISS1R-HEK293 cells (AID 1920064; active means well fitted curve in the direction sought with a large enough effect in the repeat runs; an effect the other way counts as inactive or inconclusive)
# Chain of KiSS-1 receptor (Homo sapiens) (Q969F8 whole entry, looked up): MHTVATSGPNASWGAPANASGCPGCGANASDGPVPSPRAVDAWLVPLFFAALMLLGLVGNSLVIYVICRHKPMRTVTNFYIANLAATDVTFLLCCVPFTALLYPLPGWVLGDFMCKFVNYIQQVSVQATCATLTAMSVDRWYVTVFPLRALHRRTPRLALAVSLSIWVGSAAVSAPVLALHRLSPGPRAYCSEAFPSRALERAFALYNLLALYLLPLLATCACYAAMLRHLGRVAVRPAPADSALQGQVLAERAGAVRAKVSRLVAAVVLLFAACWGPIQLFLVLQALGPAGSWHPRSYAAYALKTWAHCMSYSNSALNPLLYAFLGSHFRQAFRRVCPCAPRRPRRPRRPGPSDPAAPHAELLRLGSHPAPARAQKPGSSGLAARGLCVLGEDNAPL
# Method in brief: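 Intracellular calcium mobilization in KISS1R-HEK293 cells was recorded by fluorescence (Ex/Em 480/540) for 3 min following compound addition to cells pre-loaded 1 h with calcium dye.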
# [5] = G protein-coupled receptor (GPCR) small molecule agonists, calcium flux assay: HEK293 wild type cell line counter screen (AID 1920065)
# Method in brief: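 In this agonist-mode screen, ATP is the positive control and DMSO the vehicle. Cells grow 18 h before a 1 h dye incubation at 37 C; signal is taken at Ex/Em 480/540 over 3 min.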
# [6] = p53 small molecule agonists, cell-based qHTS assay with human liver microsomes (AID 1963577);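 further: p53 response element beta-lactamase reporter cells with liver microsomes plus NADPH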
# Method in brief: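 Reporter activation was measured by LiveBLAzer fluorescence intensity in p53RE-bla cells, which had been exposed to compounds for 16 h at 37 C alongside 0.5 mg/mL human liver microsomes and 0.5 mg/mL NADPH (final concentrations).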
# [7] = p53 small molecule agonists, cell-based qHTS assay with rat liver microsomes (AID 1963578)
# Method in brief: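 Compound in DMSO added to p53RE-bla cells 5 h post-plating; rat microsomes/NADPH 0.5 mg/mL final; 16 h, 37 C; LiveBLAzer 2 h RT.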
# [8] = p53 small molecule agonists, cell-based qHTS assay with human liver microsomes: qHTS cell viability counter screen (AID 1963579); further: nearly all actives have a fitted effect of over 45% in size
# Method in brief: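 HLM-supplemented (0.5 mg/mL final) and NADPH-supplemented (0.5 mg/mL final) p53RE-bla cultures, 4,000 cells per well, were dosed with compounds in DMSO for 16 h at 37 C; luminescent ATP detection (CellTiter-Glo, 30 min, room temperature) quantified surviving cells.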
# [9] = p53 small molecule agonists, cell-based qHTS assay with rat liver microsomes: qHTS cell viability counter screen (AID 1963580); further: nearly all actives have a fitted effect of over 45% in size
# Method in brief: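 Viability is assessed in parallel with the p53 reporter read: HCT-116 p53RE-bla cells receive compounds plus rat microsomes and NADPH (0.5 mg/mL final apiece), incubate 16 h at 37 C, and then CellTiter-Glo luminescence is recorded.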
# [10] = p53 small molecule agonists, cell-based qHTS assay: qHTS cell viability counter screen (AID 1963581); further: nearly all actives have a fitted effect of over 45% in size
# Method in brief: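 Compounds are pinned onto HCT-116 p53RE-bla cells and left 16 h at 37 C. Following the reporter FRET read, ATP is quantified by CellTiter-Glo luminescence after 30 min at room temperature.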
# [11] = p53 small molecule agonists, cell-based qHTS assay (AID 1963582; active means well fitted activation curve with a large enough effect in the signal ratio in the repeat runs, not every such curve was filed as active; the % refers to the signal ratio)
# Method in brief: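 Agonist activity was scored from beta-lactamase FRET fluorescence in p53RE-bla cells treated 16 h at 37 C with compounds in DMSO, substrate incubation being 2 h at room temperature.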
# [12] = biological target: 5-hydroxytryptamine receptor 2A (Homo sapiens) (UniProt P28223); assay: 5-hydroxytryptamine receptor 2A (HTR2A) small molecule antagonists, cell-based qHTS assay (AID 1963586); further: nearly all actives have a fitted effect of over 45% in size
# Chain of 5-hydroxytryptamine receptor 2A (Homo sapiens) (P28223 whole entry, looked up): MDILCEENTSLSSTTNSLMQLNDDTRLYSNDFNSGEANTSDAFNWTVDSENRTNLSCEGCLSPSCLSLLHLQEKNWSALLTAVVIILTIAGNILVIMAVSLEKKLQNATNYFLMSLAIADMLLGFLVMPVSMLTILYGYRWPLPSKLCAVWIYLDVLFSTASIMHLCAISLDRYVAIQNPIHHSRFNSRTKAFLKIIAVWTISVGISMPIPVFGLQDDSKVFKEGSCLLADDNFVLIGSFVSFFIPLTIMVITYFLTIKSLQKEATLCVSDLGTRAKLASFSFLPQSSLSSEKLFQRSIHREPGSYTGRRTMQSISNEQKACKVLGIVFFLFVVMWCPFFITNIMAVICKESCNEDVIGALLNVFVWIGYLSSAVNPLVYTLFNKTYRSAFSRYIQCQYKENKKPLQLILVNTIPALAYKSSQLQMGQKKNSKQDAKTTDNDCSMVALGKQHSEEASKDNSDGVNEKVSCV
# Method in brief: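 Antagonist-mode intracellular calcium assay: DOI (4 nM) added after 5 min compound pre-incubation at room temperature to dye-loaded HTR2A-CHO cells. Fluorescence followed for 3 min, sampled every second.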
# [13] = biological target: Muscarinic acetylcholine receptor M1 (Homo sapiens) (UniProt P11229); assay: Cholinergic receptor muscarinic 1 (CHRM1) small molecule antagonists, cell-based qHTS assay (AID 1963588); further: nearly all actives have a fitted effect of over 40% in size; further: potency means the concentration at half of the fitted maximal effect
# Chain of Muscarinic acetylcholine receptor M1 (Homo sapiens) (P11229 whole entry, looked up): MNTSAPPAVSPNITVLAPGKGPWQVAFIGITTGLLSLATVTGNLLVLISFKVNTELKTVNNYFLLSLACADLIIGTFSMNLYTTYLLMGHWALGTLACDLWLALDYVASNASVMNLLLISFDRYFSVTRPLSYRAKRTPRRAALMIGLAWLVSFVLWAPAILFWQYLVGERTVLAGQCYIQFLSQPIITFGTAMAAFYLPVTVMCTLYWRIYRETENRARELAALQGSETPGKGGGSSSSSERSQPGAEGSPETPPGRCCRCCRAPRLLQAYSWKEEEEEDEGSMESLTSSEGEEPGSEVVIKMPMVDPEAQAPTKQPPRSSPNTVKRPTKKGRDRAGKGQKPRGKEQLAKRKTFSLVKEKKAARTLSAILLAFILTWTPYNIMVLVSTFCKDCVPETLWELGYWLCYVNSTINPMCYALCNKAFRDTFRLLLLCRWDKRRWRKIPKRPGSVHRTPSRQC
# Method in brief: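 CHRM1-CHO calcium-flux assay, antagonist mode. Cells were seeded 18 h, dye-loaded 1 h at 37 C and given compound for 5 min at RT, then acetylcholine was added at 50nM. FDSS fluorescence was read 3 min; 15 concentrations, three runs.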
# [14] = biological target: Muscarinic acetylcholine receptor M1 (Homo sapiens) (UniProt P11229); assay: Cholinergic receptor muscarinic 1 (CHRM1) small molecule agonists, cell-based qHTS assay (AID 1963589); further: nearly all actives have a fitted effect of over 35% in size
# Method in brief: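 Stable CHRM1-CHO cells (human receptor) were incubated 18 h, dye-loaded for 1 h at 37 C and exposed to test compounds for agonist activity, with calcium-dependent fluorescence followed kinetically.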
# [15] = cAMP Responsive Elements (CRE) small molecule agonists, cell-based qHTS assay (AID 1963590)
# Method in brief: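 FRET-based beta-lactamase readout (LiveBLAzer B/G, 2 h RT) quantified CRE activation in HEK 293T CRE-bla cells after 3 h treatment with DMSO-dissolved compounds.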
# [16] = cAMP Responsive Elements (CRE) small molecule antagonists, cell-based qHTS assay (AID 1963591; active means well fitted inhibition curve with a large enough effect in the signal ratio in the repeat runs, not every such curve was filed as active; the % refers to the signal ratio)
# Method in brief: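 qHTS in CRE-bla HEK 293T cells: compound in DMSO, then 0.25 uM NKH477 (final), 3 h at 37 °C/5% CO2; beta-lactamase FRET read-out after 2 h substrate incubation.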
# [17] = biological target: Beta-2 adrenergic receptor (Homo sapiens) (UniProt P07550); assay: Adrenergic beta2 receptor (ADRB2) small molecule antagonists, cell-based qHTS assay (AID 1963592); further: series mostly up to about 92 µM; nearly all actives have a fitted effect of over 50% in size
# Chain of Beta-2 adrenergic receptor (Homo sapiens) (P07550 whole entry, looked up): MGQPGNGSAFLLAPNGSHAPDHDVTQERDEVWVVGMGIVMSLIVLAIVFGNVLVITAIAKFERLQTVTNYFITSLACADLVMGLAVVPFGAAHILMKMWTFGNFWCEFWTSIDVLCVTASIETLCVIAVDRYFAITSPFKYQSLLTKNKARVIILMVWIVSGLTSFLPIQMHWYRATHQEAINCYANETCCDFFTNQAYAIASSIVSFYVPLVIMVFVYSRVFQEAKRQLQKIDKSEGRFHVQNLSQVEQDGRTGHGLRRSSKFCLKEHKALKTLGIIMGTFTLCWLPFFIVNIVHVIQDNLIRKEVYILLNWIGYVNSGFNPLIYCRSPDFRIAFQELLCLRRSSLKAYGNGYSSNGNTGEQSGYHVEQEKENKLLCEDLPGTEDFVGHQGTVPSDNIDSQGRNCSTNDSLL
# Method in brief: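 Cells (CHO, stable ADRB2 overexpression) incubated 18-20hr at 37C; compounds added from DMSO; agonist mix (1nM isoproterenol, 100uM IBMX, 25uM Ro-20-1724) added; 0.5hr RT; d2-cAMP and anti-cAMP-cryptate added; 1hr RT; 665/615 nm read.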
# [18] = biological target: D(2) dopamine receptor (Homo sapiens) (UniProt P14416); assay: Dopamine D2 receptor (DRD2) small molecule agonists, cell-based qHTS assay (AID 1963594); further: nearly all actives have a fitted effect of over 35% in size
# Chain of D(2) dopamine receptor (Homo sapiens) (P14416 whole entry, looked up): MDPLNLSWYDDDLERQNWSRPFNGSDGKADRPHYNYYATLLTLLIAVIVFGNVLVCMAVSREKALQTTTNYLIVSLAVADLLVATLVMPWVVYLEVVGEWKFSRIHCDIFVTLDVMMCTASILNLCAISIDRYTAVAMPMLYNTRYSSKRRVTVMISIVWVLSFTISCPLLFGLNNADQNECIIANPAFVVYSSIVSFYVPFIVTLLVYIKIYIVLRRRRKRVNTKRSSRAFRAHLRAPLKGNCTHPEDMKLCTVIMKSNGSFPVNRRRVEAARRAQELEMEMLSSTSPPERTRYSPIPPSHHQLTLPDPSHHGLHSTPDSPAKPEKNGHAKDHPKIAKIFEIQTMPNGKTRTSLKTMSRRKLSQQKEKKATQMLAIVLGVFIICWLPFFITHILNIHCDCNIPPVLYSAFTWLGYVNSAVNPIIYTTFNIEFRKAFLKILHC
# Method in brief: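 HEK293 cells stably expressing human DRD2, pre-treated with PDE inhibitor Ro20-1724 (0.1 mM final) and compound 10 min at room temperature, then stimulated with NKH477 (200nM […]) for 30 min. cAMP read by HTRF (665/620 nm).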
# [19] = biological target: D(2) dopamine receptor (Homo sapiens) (UniProt P14416); assay: Dopamine D2 receptor (DRD2) small molecule antagonists, cell-based qHTS assay (AID 1963595; active means well fitted inhibition curve with a large enough effect in the signal ratio in the repeat runs, with a control signal flat; the % refers to the signal ratio)
# Method in brief: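 HEK293 cells stably expressing DRD2, preincubated with 0.1 mM Ro20-1724 and compounds 10 min, were stimulated with 200 nM NKH477 plus 12 nM quinpirole for 30 min at room temperature; cAMP measured by HTRF (665/620 nm).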
# [20] = biological target: 5-hydroxytryptamine receptor 2A (Homo sapiens) (UniProt P28223); assay: 5-hydroxytryptamine receptor 2A (HTR2A) small molecule agonists, cell-based qHTS assay (AID 1963587); further: nearly all actives have a fitted effect of over 30% in size
# Method in brief: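 CHO cells stably expressing human HTR2A, plated 18 h, loaded with calcium dye 1 h at 37 C. Agonist mode: compounds added and intracellular calcium fluorescence recorded kinetically for 2 min at 1 sec intervals.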
Compound,Potency [1],Potency [2],Potency [3],Potency [4],Potency [5],Potency [6],Potency [7],Potency [8],Potency [9],Potency [10],Potency [11],Potency [12],Potency [13],Potency [14],Potency [15],Potency [16],Potency [17],Potency [18],Potency [19],Potency [20]
Nc1ccc(-c2ccc(N)cc2)cc1,inactive,inactive,inactive,inactive,inactive,inactive,inactive,inactive,inactive,inactive,inactive,inactive,inactive,inactive,inactive,inactive,inactive,inactive,inactive,–
Cc1cccc(N)c1N,inactive,2.35 µM (active) and 48.6 µM (active),inactive,inactive,inactive,inactive,inactive,inactive,inactive,inactive,inactive,inactive,–,inactive,inactive,–,inactive,inactive,inactive,inactive
O=C(NCNC(=O)NC1C(=O)NC(=O)N1CO)NC1C(=O)NC(=O)N1CO (stereo not drawn),inactive,inactive,inactive,inactive,inactive,inactive,inactive,inactive,inactive,inactive,inactive,–,inactive,inactive,inactive,inactive,–,inactive,inactive,inactive
O=C(O)COc1ccc(Cl)cc1Cl,inactive,inactive,inactive,inactive,inactive,inactive,inactive,inactive,inactive,inactive,inactive,inactive,–,–,–,inactive,inactive,inactive,inactive,inactive
Cn1c(N)nc2c3cccnc3ccc21,inactive,inactive,inactive,inactive,inactive,inactive,inactive,inactive,inactive,inactive,inactive,–,inactive,inactive,inactive,inactive,inactive,inactive,inactive,inactive
Cc1cc(-c2cc(C)c(N)c(C)c2)cc(C)c1N,inactive,inactive,inactive,inactive,inactive,inactive,inactive,inactive,inactive,inactive,inactive,–,2.11 µM (active) and inactive,inactive,inactive,–,–,inactive,inactive,inactive
CC[N+](=O)[O-],inactive,inactive,inactive,inactive,inactive,inactive,inactive,inactive,inactive,inactive,inactive,–,inactive,inactive,inactive,inactive,inactive,inactive,inactive,inactive
N#CC1(N=NC2(C#N)CCCCC2)CCCCC1,inactive,inactive,inactive,inactive,inactive,inactive,inactive,inactive,inactive,inactive,inactive,–,inactive,inactive,inactive,inactive,inactive,inactive,inactive,inactive
Nc1ccccc1C(=O)O,inactive,inactive,inactive,inactive,inactive,inactive,inactive,inactive,inactive,inactive,inactive,–,inactive,inactive,inactive,inactive,–,inactive,inactive,inactive
COC(=O)c1ccccc1C(=O)OC,inactive,inactive,inactive,inactive,inactive,inactive,inactive,inactive,inactive,inactive,inactive,–,inactive,inactive,inactive,inactive,inactive,inactive,inactive,inactive
Brc1ccc(Oc2cc(Br)c(Br)cc2Br)c(Br)c1,inactive,12.3 µM (active),inactive,inactive,inactive,inactive,inactive,inactive,inactive,inactive,inactive,inactive,inactive,inactive,inactive,inactive,inactive,inactive,inactive,–
CN(N=O)C(N)=O,inactive,inactive,inactive,inactive,inactive,inactive,inactive,inactive,inactive,inactive,inactive,inactive,inactive,inactive,inactive,inactive,inactive,inactive,–,–
Clc1ccc(C2(Cn3cncn3)OCCO2)c(Cl)c1,inactive,inactive,inactive,inactive,inactive,inactive,inactive,inactive,inactive,inactive,inactive,inactive,–,inactive,inactive,inactive,inactive,inactive,inactive,inactive
ClCCN1CCOCC1,inactive,inactive,inactive,inactive,inactive,inactive,inactive,inactive,inactive,inactive,inactive,inactive,inactive,inactive,inactive,inactive,–,inactive,inactive,–
COc1cccc(C=O)c1,inactive,inactive,inactive,inactive,inactive,inactive,inactive,inactive,inactive,inactive,inactive,inactive,inactive,–,inactive,–,inactive,inactive,–,–
